Data: paper PMC5700166

Columns and labels:
Assay in all cases: protein-binding microarray (PBM); PBM: ~300 nM protein, 6 mM HEPES pH 7.8, 80 mM KCl, 0.5 mM EDTA, 0.5 mM EGTA, 6% glycerol, 35 ng/ul poly-dIdC, 1% milk, 1 h, room temperature; Ap Aiptasia and Nv Nematostella (sea anemones) / Co Capsaspora / Aq Amphimedon (sponge) / Dm Drosophila / Hu human; RHD is the Rel homology domain; high values mean tight binding
Conditions in all cases: dsDNA, one strand shown
GST-Ap-NF-kB RHD = target: T1, GST-Ap-NF-kB RHD (Exaiptasia pallida (Aiptasia), UniProt A0A913YAJ5 2-422)
T1 sequence: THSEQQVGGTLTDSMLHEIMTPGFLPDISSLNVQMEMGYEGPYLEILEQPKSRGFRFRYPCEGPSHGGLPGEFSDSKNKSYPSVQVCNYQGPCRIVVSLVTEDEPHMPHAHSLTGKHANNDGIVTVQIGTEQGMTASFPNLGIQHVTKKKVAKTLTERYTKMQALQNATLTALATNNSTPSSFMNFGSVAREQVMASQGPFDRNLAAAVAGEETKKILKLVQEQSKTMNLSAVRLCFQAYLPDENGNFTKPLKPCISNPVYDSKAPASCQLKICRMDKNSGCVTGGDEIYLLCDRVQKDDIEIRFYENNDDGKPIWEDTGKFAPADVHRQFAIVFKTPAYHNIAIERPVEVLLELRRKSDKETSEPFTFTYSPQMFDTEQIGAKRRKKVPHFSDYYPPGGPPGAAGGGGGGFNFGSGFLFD

[1] = target: T2, GST-Nv-NF-kB (Cys allele) (Nematostella vectensis, UniProt E5G601 2-411)
T2 sequence: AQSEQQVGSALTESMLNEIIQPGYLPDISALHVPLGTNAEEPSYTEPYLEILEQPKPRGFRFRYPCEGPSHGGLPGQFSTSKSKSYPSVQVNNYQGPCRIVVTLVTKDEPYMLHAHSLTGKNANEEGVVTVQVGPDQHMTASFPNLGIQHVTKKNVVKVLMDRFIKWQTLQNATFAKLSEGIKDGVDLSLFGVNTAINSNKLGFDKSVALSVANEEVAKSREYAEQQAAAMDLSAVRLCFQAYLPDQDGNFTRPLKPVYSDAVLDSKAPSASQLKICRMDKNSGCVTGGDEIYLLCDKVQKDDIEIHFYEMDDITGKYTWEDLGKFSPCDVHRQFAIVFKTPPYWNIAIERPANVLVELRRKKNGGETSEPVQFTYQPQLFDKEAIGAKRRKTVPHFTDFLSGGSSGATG

GST-Co-NF-kB = target: T3, GST-Co-NF-kB (Capsaspora owczarzaki, UniProt F1ARL5 200-546)
T3 sequence: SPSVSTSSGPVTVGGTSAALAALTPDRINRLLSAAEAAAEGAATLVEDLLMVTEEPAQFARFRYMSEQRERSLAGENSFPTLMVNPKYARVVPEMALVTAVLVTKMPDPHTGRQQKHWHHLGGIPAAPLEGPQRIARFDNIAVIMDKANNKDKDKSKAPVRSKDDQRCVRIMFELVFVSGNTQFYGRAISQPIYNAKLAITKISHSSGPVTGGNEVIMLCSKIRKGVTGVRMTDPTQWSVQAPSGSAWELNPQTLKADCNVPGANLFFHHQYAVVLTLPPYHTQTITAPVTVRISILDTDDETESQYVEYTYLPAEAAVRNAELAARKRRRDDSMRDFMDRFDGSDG

GST-Dm-Relish = target: T4, GST-Dm-Relish (Drosophila melanogaster, UniProt Q94527 99-473)
T4 sequence: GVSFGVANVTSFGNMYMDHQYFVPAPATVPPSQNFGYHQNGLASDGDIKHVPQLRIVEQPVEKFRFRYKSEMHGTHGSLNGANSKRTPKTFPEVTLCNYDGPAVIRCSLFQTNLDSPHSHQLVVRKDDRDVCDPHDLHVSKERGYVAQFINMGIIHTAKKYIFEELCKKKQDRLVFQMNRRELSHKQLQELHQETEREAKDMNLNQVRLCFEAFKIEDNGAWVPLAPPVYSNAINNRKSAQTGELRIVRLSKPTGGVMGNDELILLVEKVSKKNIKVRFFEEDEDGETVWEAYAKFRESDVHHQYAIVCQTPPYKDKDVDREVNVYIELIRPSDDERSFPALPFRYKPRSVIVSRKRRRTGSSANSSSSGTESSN

GST-Aq-NF-kB = target: T5, GST-Aq-NF-kB (Amphimedon queenslandica, UniProt A9Y5G7 2-389)
T5 sequence: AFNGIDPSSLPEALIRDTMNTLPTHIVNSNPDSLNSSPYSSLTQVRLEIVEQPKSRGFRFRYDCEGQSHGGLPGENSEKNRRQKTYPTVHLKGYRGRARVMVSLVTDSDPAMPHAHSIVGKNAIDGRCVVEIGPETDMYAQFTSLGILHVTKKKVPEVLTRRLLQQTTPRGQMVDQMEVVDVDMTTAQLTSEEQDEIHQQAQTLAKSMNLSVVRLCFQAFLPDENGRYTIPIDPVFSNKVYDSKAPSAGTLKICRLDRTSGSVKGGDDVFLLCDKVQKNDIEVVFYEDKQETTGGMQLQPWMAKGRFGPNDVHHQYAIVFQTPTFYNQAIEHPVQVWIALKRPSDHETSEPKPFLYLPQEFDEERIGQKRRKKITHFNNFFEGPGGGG

Sequence | binding signal (GST-Ap-NF-kB RHD) [z-score] | binding signal [1] [z-score] | binding signal (GST-Co-NF-kB) [z-score] | binding signal (GST-Dm-Relish) [z-score] | binding signal (GST-Aq-NF-kB) [z-score]
CCGATTAACATCAATATACCCCCTGATGTTAATCGGGTCTTGATTCGCTTGACGCTGCTG | 6.61 | 4.24 | 6.57 | 3.69 | 4.03
CCGATTAACATCACAAAAATCCCTGATGTTAATCGGGTCTTGATTCGCTTGACGCTGCTG | 5.86 | 6.11 | 2.59 | 8.17 | 6.23
CCGATTAACATCACTTCCCCCCATGATGTTAATCGGGTCTTGATTCGCTTGACGCTGCTG | 4.7 | 4.18 | 8.31 | 3.34 | 3.86
CCGATTAACATCAGGGATTTCTATGATGTTAATCGGGTCTTGATTCGCTTGACGCTGCTG | 4.28 | 4.04 | 1.22 | 5.1 | 4
CCGATTAACATCAATAAATACCCTGATGTTAATCGGGTCTTGATTCGCTTGACGCTGCTG | 3.73 | 5.36 | 2.51 | 4.58 | 4.69
CCGATTAACATCAAAGGTCCCCCTGATGTTAATCGGGTCTTGATTCGCTTGACGCTGCTG | 6.07 | 4.14 | 4.7 | 4.42 | 4.58
CCGATTAACATCAGGGAATTAAATGATGTTAATCGGGTCTTGATTCGCTTGACGCTGCTG | 2.06 | 4.46 | 3.84 | 2.47 | 4.32
CCGATTAACATCAGGGGAATGACTGATGTTAATCGGGTCTTGATTCGCTTGACGCTGCTG | 5.81 | 6.43 | 3.9 | 5.22 | 5.09
CCGATTAACATCAGGGGATAAAATGATGTTAATCGGGTCTTGATTCGCTTGACGCTGCTG | 4.6 | 5.11 | 7.5 | 3.31 | 4.05
CCGATTAACATCAGCACCCCCCCTGATGTTAATCGGGTCTTGATTCGCTTGACGCTGCTG | 5.67 | 3.51 | 4.07 | 4.44 | 4.32
CCGATTAACATCAGGGGGGGACCTGATGTTAATCGGGTCTTGATTCGCTTGACGCTGCTG | 7.43 | 4.15 | 5.99 | 4.96 | 5.51
CCGATTAACATCAGAATTGCCCCTGATGTTAATCGGGTCTTGATTCGCTTGACGCTGCTG | 2.58 | 3.54 | 1.95 | 1.75 | 3.86
CCGATTAACATCAAAAAGTTCCCTGATGTTAATCGGGTCTTGATTCGCTTGACGCTGCTG | 4.61 | 5.3 | 4.37 | 6.54 | 5.9
CCGATTAACATCAGGTATTCCCATGATGTTAATCGGGTCTTGATTCGCTTGACGCTGCTG | 3.43 | 2.67 | 2.14 | 7.54 | 4.66
CCGATTAACATCAGGGTATTCCATGATGTTAATCGGGTCTTGATTCGCTTGACGCTGCTG | 3.89 | 4.62 | 1.19 | 5.81 | 4.83
CCGATTAACATCAATGGGAATTCTGATGTTAATCGGGTCTTGATTCGCTTGACGCTGCTG | 2.8 | 4.72 | 2.98 | 4.26 | 3.51
CCGATTAACATCAGGGAATATTATGATGTTAATCGGGTCTTGATTCGCTTGACGCTGCTG | 5.06 | 5.86 | 3.81 | 3 | 5.75
CCGATTAACATCAGGGGGGTACATGATGTTAATCGGGTCTTGATTCGCTTGACGCTGCTG | 5.31 | 2.52 | 5.22 | 4.13 | 3.31
CCGATTAACATCAGGGGATCTACTGATGTTAATCGGGTCTTGATTCGCTTGACGCTGCTG | 5.31 | 4.68 | 1.96 | 9.02 | 5.74
CCGATTAACATCAGGGGAAGGAATGATGTTAATCGGGTCTTGATTCGCTTGACGCTGCTG | 3.87 | 5.34 | 6.35 | 3.59 | 4.05
CCGATTAACATCAGGGAATTATATGATGTTAATCGGGTCTTGATTCGCTTGACGCTGCTG | 4.16 | 6.68 | 4.16 | 3.26 | 6.69
CCGATTAACATCAGGGAAATATATGATGTTAATCGGGTCTTGATTCGCTTGACGCTGCTG | 3.7 | 5.66 | 5.34 | 1.94 | 6.09
CCGATTAACATCAGGGATTTTCATGATGTTAATCGGGTCTTGATTCGCTTGACGCTGCTG | 5.23 | 4.83 | 1.61 | 6.05 | 5.16
CCGATTAACATCAGGGGATTAGATGATGTTAATCGGGTCTTGATTCGCTTGACGCTGCTG | 4.5 | 4.8 | 2.75 | 3.13 | 3.91
CCGATTAACATCAAGGAAACCCCTGATGTTAATCGGGTCTTGATTCGCTTGACGCTGCTG | 6.7 | 4.95 | 2.91 | 7.36 | 6.19
CCGATTAACATCACCGCCCCACGTGATGTTAATCGGGTCTTGATTCGCTTGACGCTGCTG | 1.95 | 1.73 | 1.4 | 1.95 | 1.28
CCGATTAACATCAGGGGTTACCCTGATGTTAATCGGGTCTTGATTCGCTTGACGCTGCTG | 6.28 | 5.58 | 4.23 | 8.84 | 7.71
